# Reference: PubChem BioAssay (NCI)
# This is part of a sample that, as a whole, favours compounds with a hit. Of some 83,000 tested, about 20% had one in any assay.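 Treatment: one concentration, 48 hours, 96-well format. Scoring: percent growth, with anything below 10 considered active.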 Values without a mark were called inactive. The source made the active and inactive calls.
# Legend:
# Test in all cases: NCI-60 one-dose screen, 48 h (100 = growth as untreated, 0 = no growth, -100 = all killed)
# Conditions in all cases: 10 µM unless noted
# SR leukemia = test system: SR leukemia
# RPMI-8226 leukemia = test system: RPMI-8226 leukemia
# OVCAR-8 ovarian = test system: OVCAR-8 ovarian
# OVCAR-5 ovarian = test system: OVCAR-5 ovarian
# OVCAR-4 ovarian = test system: OVCAR-4 ovarian
# SK-OV-3 ovarian = test system: SK-OV-3 ovarian
# OVCAR-3 ovarian = test system: OVCAR-3 ovarian
# HS 578T breast = test system: HS 578T breast
# NCI/ADR-RES ovarian = test system: NCI/ADR-RES ovarian
# T-47D breast = test system: T-47D breast
# BT-549 breast = test system: BT-549 breast
# MDA-MB-435 melanoma = test system: MDA-MB-435 melanoma
# SW-620 colon = test system: SW-620 colon
# MCF7 breast = test system: MCF7 breast
# HCT-116 colon = test system: HCT-116 colon
# HCC-2998 colon = test system: HCC-2998 colon
# KM12 colon = test system: KM12 colon
# IGROV1 ovarian = test system: IGROV1 ovarian
SMILES,growth (SR leukemia),growth (RPMI-8226 leukemia),growth (OVCAR-8 ovarian),growth (OVCAR-5 ovarian),growth (OVCAR-4 ovarian),growth (SK-OV-3 ovarian),growth (OVCAR-3 ovarian),growth (HS 578T breast),growth (NCI/ADR-RES ovarian),growth (T-47D breast),growth (BT-549 breast),growth (MDA-MB-435 melanoma),growth (SW-620 colon),growth (MCF7 breast),growth (HCT-116 colon),growth (HCC-2998 colon),growth (KM12 colon),growth (IGROV1 ovarian)
Fc1ccc(-c2nn(-c3ccccc3)cc2-c2nc3ccccc3o2)cc1,43.6%,48.2%,58.8%,122%,78.1%,120%,45.1%,82%,46.9%,44.6%,66.4%,27.8%,63.1%,50.9%,34.8%,101%,31.3%,
COc1cc2c(c(OC)c1OC)CCC(c1cccc(C(=O)Nc3cccc(Br)c3)c1)O2 (stereo not drawn),35.6%,50%,81.1%,81.3%,55%,78%,74.7%,,79.6%,40.6%,,69.6%,79.6%,77.8%,55%,,81.2%,81.8%
CC(C)n1cnc2c(=S)nc[nH]c21,74.8%,72.9%,109%,121%,124%,-99.9% (active),105%,,133%,101%,112%,94.9%,103%,106%,106%,,102%,114%
O=C(O)[C@@H]1c2ccccc2-c2ccccc2[C@H]1C(=O)O,116%,100%,78.4%,83.2%,98%,103%,104%,,,102%,114%,100%,101%,94.6%,92.6%,,105%,80.7%
CC(C)=NNc1ccccn1,32%,70.3%,29%,54.4%,12%,26.2%,18.8%,79.5%,33.5%,15.4%,62.5%,55.2%,26.2%,18%,23.6%,48.1%,38.2%,
Brc1ccc(-n2cc(-c3nn[nH]n3)c(-c3cccs3)n2)cc1,110%,99.3%,98.8%,100%,100%,93.5%,105%,,107%,95.6%,95.3%,106%,102%,90.1%,91.5%,105%,103%,93.2%
CO[C@]12C=C/C(=C(/C(=O)OCc3cccnc3)C(=O)CCCCCCCC[C@@]3(OC)C=C/C(=C(/C(=O)OCc4cccnc4)C(=O)CCCCCCCC1)O3)O2,-9.1% (active),-9.22% (active),19.9%,-5.24% (active),11%,57.4%,-19.3% (active),,36.3%,38.4%,,-11.8% (active),13.8%,18.5%,-35.5% (active),-79.2% (active),-70.4% (active),2.68% (active)
COc1ccc(-c2nn(-c3ccccc3)cc2/C=C2/SC(=S)N(C)C2=O)cc1,29.3%,89.8%,49.8%,76.3%,-24% (active),90.8%,53%,39.3%,74.5%,35.1%,102%,84.9%,66.8%,75.3%,31%,98.9%,,
COc1ccc(-c2ccc3cnc4sc(-c5ccc(OC)cc5)nc4c3n2)cc1,83.7%,87.5%,96.3%,97.4%,96.9%,92.6%,101%,,92.9%,76.3%,108%,101%,112%,78%,94.5%,93.1%,89.1%,94%
CC(=O)c1cc(O)c2ccccc2c1O,110%,46.4%,86.3%,109%,93.4%,102%,91.7%,123%,87%,87.1%,91.7%,111%,108%,75.2%,95.4%,166%,106%,
